pKD data for eleven compounds are collected here from ChEMBL document CHEMBL5598561, “ASAP - In vitro binding kinetics” (2024).

For this assay, the target named is Nonstructural protein 3 (Zika virus) (UniProt A0A024AXB9).
Chain of Nonstructural protein 3 (Zika virus) (A0A024AXB9 as listed by the source): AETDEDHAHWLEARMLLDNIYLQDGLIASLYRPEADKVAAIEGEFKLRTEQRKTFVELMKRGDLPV

The term pKD denotes −log10 of the KD, conventionally taken in molar units. Lower therefore signals a high KD. Regarding `COCCCN1Cc2ccc(NC(=O)c3cc(Cl)cc4[nH]ncc34)cc2C1`, the pKD is, setting by setting: (PRVABC59, Concentration 10.0 uM, Immobilization level 3900.0 pg/mm2, Rmax 42.0 pg/mm2, ka 388632.967 M-1s-1, kd 5.459 1/s) 4.85; (PRVABC59, Concentration 10.0 uM, Immobilization level 4900.0 pg/mm2, Rmax 39.0 pg/mm2, ka 367718.358 M-1s-1, kd 4.612 1/s) 4.9; (PRVABC59, Concentration 10.0 uM, Immobilization level 5500.0 pg/mm2, Rmax 38.0 pg/mm2, ka 400996.136 M-1s-1, kd 4.84 1/s) 4.92; (PRVABC59, Concentration 10.0 uM, Immobilization level 10000.0 pg/mm2, Rmax 39.0 pg/mm2, ka 289414.732 M-1s-1, kd 5.077 1/s) 4.76; (PRVABC59, Concentration 10.0 uM, Immobilization level 12000.0 pg/mm2, Rmax 59.0 pg/mm2, ka 250455.768 M-1s-1, kd 3.882 1/s) 4.81; (PRVABC59, Concentration 10.0 uM, Immobilization level 13000.0 pg/mm2, Rmax 33.0 pg/mm2, ka 234107.52 M-1s-1, kd 2.737 1/s) 4.93.
Turning to `Cn1cc2cc(Cl)cc(C(=O)Nc3ccc4c(c3)CNC4)c2n1`, the pKD runs as follows: (PRVABC59, Concentration 10.0 uM, Immobilization level 10000.0 pg/mm2, Rmax 16.0 pg/mm2, ka 983801.201 M-1s-1, kd 0.863 1/s) 6.06; (PRVABC59, Concentration 10.0 uM, Immobilization level 12000.0 pg/mm2, Rmax 34.0 pg/mm2, ka 627028.403 M-1s-1, kd 0.493 1/s) 6.1; (PRVABC59, Concentration 10.0 uM, Immobilization level 13000.0 pg/mm2, Rmax 25.0 pg/mm2, ka 951140.583 M-1s-1, kd 0.688 1/s) 6.14.
With `O=C1CCN(c2cc(Cl)cc(C(=O)Nc3ccc4c(c3)CNC4)c2)C(=O)N1`, the pKD is, setting by setting: (PRVABC59, Concentration 10.0 uM, Immobilization level 10000.0 pg/mm2, Rmax 25.0 pg/mm2, ka 256015.917 M-1s-1, kd 2.294 1/s) 5.05; (PRVABC59, Concentration 10.0 uM, Immobilization level 12000.0 pg/mm2, Rmax 56.0 pg/mm2, ka 218751.029 M-1s-1, kd 1.634 1/s) 5.13; (PRVABC59, Concentration 10.0 uM, Immobilization level 13000.0 pg/mm2, Rmax 29.0 pg/mm2, ka 336624.127 M-1s-1, kd 1.776 1/s) 5.28.
On to `CC(=O)Nc1cc(Br)cc(C(=O)Nc2ccc3c(c2)CNC3)c1`, for which the pKD runs as follows: (PRVABC59, Concentration 10.0 uM, Immobilization level 3900.0 pg/mm2, Rmax 40.0 pg/mm2, ka 607998.487 M-1s-1, kd 0.155 1/s) 6.59; (PRVABC59, Concentration 10.0 uM, Immobilization level 4900.0 pg/mm2, Rmax 52.0 pg/mm2, ka 391367.264 M-1s-1, kd 0.17 1/s) 6.36; (PRVABC59, Concentration 10.0 uM, Immobilization level 5500.0 pg/mm2, Rmax 55.0 pg/mm2, ka 425641.507 M-1s-1, kd 0.187 1/s) 6.36; (PRVABC59, Concentration 10.0 uM, Immobilization level 10000.0 pg/mm2, Rmax 42.0 pg/mm2, ka 618288.109 M-1s-1, kd 0.171 1/s) 6.56; (PRVABC59, Concentration 10.0 uM, Immobilization level 12000.0 pg/mm2, Rmax 74.0 pg/mm2, ka 318554.659 M-1s-1, kd 0.182 1/s) 6.24; (PRVABC59, Concentration 10.0 uM, Immobilization level 13000.0 pg/mm2, Rmax 61.0 pg/mm2, ka 520517.585 M-1s-1, kd 0.161 1/s) 6.51.
Regarding `N[C@H]1CCCc2ccc(NC(=O)c3cc(Cl)cc4[nH]ncc34)cc21`, the negative logarithm of the KD (pKD) was determined as 5.29 (PRVABC59, Concentration 10.0 uM, Immobilization level 3900.0 pg/mm2, Rmax 27.0 pg/mm2, ka 296746.451 M-1s-1, kd 1.513 1/s); 4.96 (PRVABC59, Concentration 10.0 uM, Immobilization level 4900.0 pg/mm2, Rmax 56.0 pg/mm2, ka 115778.511 M-1s-1, kd 1.284 1/s); 5.12 (PRVABC59, Concentration 10.0 uM, Immobilization level 5500.0 pg/mm2, Rmax 46.0 pg/mm2, ka 170057.868 M-1s-1, kd 1.305 1/s); 5.27 (PRVABC59, Concentration 10.0 uM, Immobilization level 10000.0 pg/mm2, Rmax 44.0 pg/mm2, ka 295859.47 M-1s-1, kd 1.578 1/s); 5.25 (PRVABC59, Concentration 10.0 uM, Immobilization level 12000.0 pg/mm2, Rmax 41.0 pg/mm2, ka 173417.805 M-1s-1, kd 0.975 1/s); 5.25 (PRVABC59, Concentration 10.0 uM, Immobilization level 13000.0 pg/mm2, Rmax 62.0 pg/mm2, ka 213953.785 M-1s-1, kd 1.191 1/s).
As for `O=C(Nc1ccc2c(c1)CNC2)c1cc(Br)cc2[nH]ncc12`, the pKD is, setting by setting: (PRVABC59, Concentration 10.0 uM, Immobilization level 3900.0 pg/mm2, Rmax 38.0 pg/mm2, ka 289981.015 M-1s-1, kd 0.089 1/s) 6.51; (PRVABC59, Concentration 10.0 uM, Immobilization level 4900.0 pg/mm2, Rmax 58.0 pg/mm2, ka 168121.167 M-1s-1, kd 0.102 1/s) 6.21; (PRVABC59, Concentration 10.0 uM, Immobilization level 5500.0 pg/mm2, Rmax 62.0 pg/mm2, ka 169991.939 M-1s-1, kd 0.118 1/s) 6.16; (PRVABC59, Concentration 10.0 uM, Immobilization level 10000.0 pg/mm2, Rmax 73.0 pg/mm2, ka 76775.421 M-1s-1, kd 0.125 1/s) 5.79; (PRVABC59, Concentration 10.0 uM, Immobilization level 12000.0 pg/mm2, Rmax 147.0 pg/mm2, ka 18302.495 M-1s-1, kd 0.037 1/s) 5.69; (PRVABC59, Concentration 10.0 uM, Immobilization level 13000.0 pg/mm2, Rmax 120.0 pg/mm2, ka 46201.966 M-1s-1, kd 0.079 1/s) 5.76.
On to `O=C(Nc1ccc2c(c1)CNCCC2)c1cc(Cl)cc2[nH]ncc12`, for which the negative logarithm of the KD (pKD) stood at 6.08 (PRVABC59, Concentration 10.0 uM, Immobilization level 3900.0 pg/mm2, Rmax 31.0 pg/mm2, ka 773276.281 M-1s-1, kd 0.645 1/s); 5.89 (PRVABC59, Concentration 10.0 uM, Immobilization level 4900.0 pg/mm2, Rmax 48.0 pg/mm2, ka 455527.731 M-1s-1, kd 0.593 1/s); 5.96 (PRVABC59, Concentration 10.0 uM, Immobilization level 5500.0 pg/mm2, Rmax 50.0 pg/mm2, ka 530646.741 M-1s-1, kd 0.578 1/s); 5.99 (PRVABC59, Concentration 10.0 uM, Immobilization level 10000.0 pg/mm2, Rmax 36.0 pg/mm2, ka 650451.64 M-1s-1, kd 0.663 1/s); 6.2 (PRVABC59, Concentration 10.0 uM, Immobilization level 12000.0 pg/mm2, Rmax 60.0 pg/mm2, ka 669381.958 M-1s-1, kd 0.419 1/s); 5.99 (PRVABC59, Concentration 10.0 uM, Immobilization level 13000.0 pg/mm2, Rmax 48.0 pg/mm2, ka 553000.714 M-1s-1, kd 0.56 1/s).
Turning to `O=C1NCc2c1cccc2C(=O)Nc1ccc2c(c1)CNC2`, the pKD stood at 4.99 (PRVABC59, Concentration 10.0 uM, Immobilization level 3900.0 pg/mm2, Rmax 18.0 pg/mm2, ka 393715.885 M-1s-1, kd 4.071 1/s); 4.92 (PRVABC59, Concentration 10.0 uM, Immobilization level 4900.0 pg/mm2, Rmax 15.0 pg/mm2, ka 235814.335 M-1s-1, kd 2.807 1/s); 4.93 (PRVABC59, Concentration 10.0 uM, Immobilization level 5500.0 pg/mm2, Rmax 18.0 pg/mm2, ka 357121.96 M-1s-1, kd 4.231 1/s); 5.07 (PRVABC59, Concentration 10.0 uM, Immobilization level 12000.0 pg/mm2, ka 172299.161 M-1s-1, kd 1.476 1/s); 4.16 (PRVABC59, Concentration 10.0 uM, Immobilization level 13000.0 pg/mm2, Rmax 19.0 pg/mm2, ka 18937.32 M-1s-1, kd 1.323 1/s).
`O=C(Nc1ccc2c(c1)CNC2)c1cc(C(F)(F)F)cc2[nH]ccc12`: the pKD runs as follows: (PRVABC59, Concentration 10.0 uM, Immobilization level 3900.0 pg/mm2, Rmax 30.0 pg/mm2, ka 544431.648 M-1s-1, kd 0.73 1/s) 5.87; (PRVABC59, Concentration 10.0 uM, Immobilization level 4900.0 pg/mm2, Rmax 46.0 pg/mm2, ka 302890.351 M-1s-1, kd 0.564 1/s) 5.73; (PRVABC59, Concentration 10.0 uM, Immobilization level 5500.0 pg/mm2, Rmax 46.0 pg/mm2, ka 376673.864 M-1s-1, kd 0.583 1/s) 5.81; (PRVABC59, Concentration 10.0 uM, Immobilization level 10000.0 pg/mm2, Rmax 31.0 pg/mm2, ka 377188.867 M-1s-1, kd 0.653 1/s) 5.76; (PRVABC59, Concentration 10.0 uM, Immobilization level 12000.0 pg/mm2, Rmax 50.0 pg/mm2, ka 339395.125 M-1s-1, kd 0.433 1/s) 5.89; (PRVABC59, Concentration 10.0 uM, Immobilization level 13000.0 pg/mm2, Rmax 43.0 pg/mm2, ka 290221.417 M-1s-1, kd 0.559 1/s) 5.71.
For the compound `N#Cc1cc(C(=O)Nc2ccc3c(c2)CNC3)cc(C(F)(F)F)c1`, the negative-log KD (pKD) came to 5.36 (PRVABC59, Concentration 1.0 uM, Immobilization level 3900.0 pg/mm2, Rmax 43.0 pg/mm2, ka 266866.495 M-1s-1, kd 1.179 1/s); 5.84 (PRVABC59, Concentration 10.0 uM, Immobilization level 4900.0 pg/mm2, Rmax 32.0 pg/mm2, ka 534169.763 M-1s-1, kd 0.781 1/s); 5.84 (PRVABC59, Concentration 10.0 uM, Immobilization level 5500.0 pg/mm2, Rmax 33.0 pg/mm2, ka 604018.636 M-1s-1, kd 0.866 1/s); 5.56 (PRVABC59, Concentration 10.0 uM, Immobilization level 10000.0 pg/mm2, Rmax 37.0 pg/mm2, ka 362843.113 M-1s-1, kd 0.996 1/s); 5.43 (PRVABC59, Concentration 10.0 uM, Immobilization level 12000.0 pg/mm2, Rmax 65.0 pg/mm2, ka 232125.016 M-1s-1, kd 0.861 1/s); 5.68 (PRVABC59, Concentration 10.0 uM, Immobilization level 13000.0 pg/mm2, Rmax 45.0 pg/mm2, ka 383567.228 M-1s-1, kd 0.798 1/s).
As to `N[C@H]1CCc2ccc(NC(=O)c3cc(Cl)cc4[nH]ncc34)cc21`, the pKD runs as follows: (PRVABC59, Concentration 10.0 uM, Immobilization level 3900.0 pg/mm2, Rmax 29.0 pg/mm2, ka 348858.596 M-1s-1, kd 0.945 1/s) 5.57; (PRVABC59, Concentration 10.0 uM, Immobilization level 4900.0 pg/mm2, Rmax 45.0 pg/mm2, ka 214378.611 M-1s-1, kd 0.858 1/s) 5.4; (PRVABC59, Concentration 10.0 uM, Immobilization level 5500.0 pg/mm2, Rmax 42.0 pg/mm2, ka 277409.149 M-1s-1, kd 0.816 1/s) 5.53; (PRVABC59, Concentration 10.0 uM, Immobilization level 10000.0 pg/mm2, Rmax 43.0 pg/mm2, ka 267738.182 M-1s-1, kd 1.043 1/s) 5.41; (PRVABC59, Concentration 10.0 uM, Immobilization level 12000.0 pg/mm2, Rmax 61.0 pg/mm2, ka 230496.11 M-1s-1, kd 0.784 1/s) 5.47; (PRVABC59, Concentration 10.0 uM, Immobilization level 13000.0 pg/mm2, Rmax 48.0 pg/mm2, ka 351322.313 M-1s-1, kd 0.852 1/s) 5.62.
